# Shown are actives, neighbours in structure and some others; about 1.4% of the full set was active somewhere.
# MEX-5 binding: MEX-5 zinc finger RNA-binding disruptors – biochemical, C. elegans, fluorescence polarization, MLPCN library, primary screen. AID 1832, 2009. MEX-5/FITC-TCR2 RNA binding; active compounds read low. activity score (negative = inhibition of binding), % at 10 µM. Zinc finger protein mex-5 (Caenorhabditis elegans), Q9XUB2. 300,000 compounds, 0.38% hits;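 active = inhibition past about -25% in most replicates, and total fluorescence under double the plate's negative control median, limit read from the data; inconclusive = replicates evenly split on the limit, or fluorescence at least double controls; inactive = too little inhibition in most replicates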
# Target sequence (Q9XUB2 whole entry, looked up): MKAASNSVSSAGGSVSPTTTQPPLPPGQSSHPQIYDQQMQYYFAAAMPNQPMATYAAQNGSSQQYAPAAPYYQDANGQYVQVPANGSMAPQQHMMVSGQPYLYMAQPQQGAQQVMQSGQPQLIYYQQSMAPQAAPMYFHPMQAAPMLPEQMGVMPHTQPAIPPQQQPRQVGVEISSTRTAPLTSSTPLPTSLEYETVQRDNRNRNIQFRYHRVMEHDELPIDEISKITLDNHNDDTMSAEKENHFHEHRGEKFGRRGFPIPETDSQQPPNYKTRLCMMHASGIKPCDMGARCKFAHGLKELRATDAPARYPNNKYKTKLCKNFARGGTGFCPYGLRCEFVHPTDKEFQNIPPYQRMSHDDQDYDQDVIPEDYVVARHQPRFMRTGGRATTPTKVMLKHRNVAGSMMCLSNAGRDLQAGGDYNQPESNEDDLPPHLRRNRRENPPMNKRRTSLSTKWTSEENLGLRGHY
# GLD-1 TGE inh: GLD-1/TGE RNA complex disruptors, primary screen, biochemical, fluorescence polarization | Female germline-specific tumor suppressor gld-1 (Caenorhabditis elegans), Q17339 | purified GLD-1 + fluorescein TGE RNA | inhibition, % at 5.96 µM | 320,000 compounds, 0.44% hits;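 active = percent inhibition above a per-plate cutoff, the plate mean of test compounds plus 3 SD, cut at about 30% in these data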
# MCL1 BIM primary: inhibitors of MCL1 binding to BIM-BH3, primary screen, biochemical, fluorescence polarization | GST-MCL1 / FITC-Bim-BH3 fluorescence polarization | inhibition, % at 10.9 µM | 320,000 compounds, 0.68% hits;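 active = inhibition above the mean inhibition of all tested compounds plus 3 SD, set per campaign, cut at about 40% in these data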;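 note: higher means more loss of mP so more displacement of Bim peptide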
# eLon inh: inhibitors of E. coli Lon protease, primary screen, biochemical, fluorescence polarization; P0A9M0; purified E. coli Lon protease; inhibition, % at 7.94 µM; 360,000 compounds, 0.42% hits; AID 602123, 2011; in the data active = inhibition above about 13%, passing the limit was not always enough
# BCLXL inh: inhibitors of human Bcl-xL, primary screen, biochemical, fluorescence polarization, HTS. Bcl-2-like protein 1 (Homo sapiens), Q07817. 320,000 compounds, 0.7% hits. GST-Bcl-xL / FITC-Bim BH3 peptide fluorescence polarization. AID 2129, 2009. inhibition, % at 10.9 µM;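 active = inhibition above the mean of all tested compounds plus 3 SD, cutoff set per campaign, cut at about 30% in these data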;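 note: inhibitors lower millipolarization by displacing the labeled peptide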
# EBV gp42 inh: Epstein-Barr virus gp42 inhibitors, primary screen, biochemical, uHTS, fluorescence polarization; Fluorescence polarization binding assay, mP read-out; inhibition, % (tested at 21.74 µM); 220,000 compounds, 0.42% hits; AID 1085, 2008; in the data active = inhibition above about 50%
# E coli Lon conf: E. coli Lon protease inhibitor retest, confirmation, biochemical, fluorescence polarization; shares compounds with eLon inh; purified E. coli Lon; inhibition, % at 7.94 µM; AID 602230, 2012; 1,400 compounds, 31% hits; in the data active = inhibition above about 16%
# A number is an active result; 0 = inactive; ? = inconclusive; - = no result shown.
SMILES,MEX-5 binding,GLD-1 TGE inh,MCL1 BIM primary,eLon inh,BCLXL inh,EBV gp42 inh,E coli Lon conf
CC1CN(CC(=O)NCc2ccc(Cl)cc2)CC(C)O1 (centres undefined),0,0,0,0,0,-,-
COc1cc(C(=O)OCC(=O)N2c3ccccc3NC(=O)C2(C)C)ccc1OCC(C)C,0,0,0,21,0,-,0
O=C(Oc1cc2oc(=O)c3c(c2cc1Cl)CCCC3)c1cccs1,0,0,0,0,0,0,-
COc1cc(/C=N/NC(=O)C(=O)NCc2ccco2)cc(Br)c1O,0,0,0,0,0,0,-
COc1ccccc1C(c1c(O)nc(SC)[nH]c1=O)c1c(O)nc(SC)[nH]c1=O,0,0,0,0,0,-,-
O=C(CCC1CCCC1)NC1CCCCC1,0,0,0,15,0,0,0
N#CC(C#N)=C1C=C2C=C(N3CCCCCC3)CCC2CC1 (centres undefined),?,-,-,151.5,-,0,0
Cc1nc(SCC(=O)Nc2nc3ccccc3s2)c(C#N)c(C)c1C,0,0,0,0,0,0,-
CC(C)CNC(=O)C(=O)NCC1OCCCN1S(=O)(=O)c1ccc2c(c1)OCCO2 (centres undefined),0,0,0,0,0,-,-
OC(CN1CCCCC1)c1ccc2c3c(cccc13)CC2 (centres undefined),-,-,-,70,-,-,0
O=C(COC(=O)c1cc(Br)ccc1O)NCCC1=CCCCC1,-,-,-,0,-,-,-
CC(C)S(=O)(=O)c1csc(NC(=O)Nc2cccc([N+](=O)[O-])c2)c1Cl,0,0,0,22,0,0,0
COC(=O)N/N=C\c1cc2c(cc1Br)OCO2,0,0,0,18,0,0,0
CC(NC(=O)c1ccco1)C1CCCO1 (centres undefined),0,0,0,0,0,0,-
NC(=O)N/N=C/c1ccccc1OC(=O)c1ccccc1Br,0,0,0,0,0,0,-
COCCN(C(=O)CSc1n[nH]c(-c2ccccc2)n1)c1c(N)n(Cc2ccccc2)c(=O)[nH]c1=O,0,0,0,0,0,-,-
O=C(COC(=O)CNS(=O)(=O)c1c(F)cccc1F)NC(=O)NC1CCCCC1,-,0,0,27,0,-,0
C/C(=N\Nc1ccc(Cl)c(C(=O)O)c1)c1cccs1,0,0,0,0,0,0,-
O=C(Cc1ccc(NC(=O)C2CCN(C(=O)C3CCCCC3)CC2)cc1)Nc1ccc(C(=O)N2CCOCC2)cc1,-,-,-,0,-,-,-
Cc1cc(Br)cn2c(Cc3ccsc3)c(C(C)(C)C)nc12,-,-,-,80,-,-,71
CC(C)(C)c1ccccc1NC(=O)Nc1nc(C(N)Cc2ccc(F)cc2)cs1 (centres undefined),-,-,-,0,-,-,-
CCC(=O)N(Cc1ccc(C)cc1)Cc1cc2cc3c(cc2[nH]c1=O)OCO3,0,0,0,21,0,0,0
Cn1ccc2c(N3CCCC3)cc3c(c21)C1CCC3O1 (centres undefined),-,-,-,30,-,-,0
CCCCn1c(NC(C)=O)c(C#N)c2nc3ccccc3nc21,0,0,0,23,0,0,0
CC(=O)Nc1ccc(NC(=O)CSc2ccc(-c3ccco3)nn2)cc1,0,0,0,17,0,0,0
SMILES,MEX-5 binding,GLD-1 TGE inh,MCL1 BIM primary,eLon inh,BCLXL inh,EBV gp42 inh,E coli Lon conf
O=C1c2cccc3c(N4CCCCC4)ccc(c23)C(=O)N1CCO,-25.7,0,0,125.9,49.4,0,0
Cc1ccc(C(=O)NCCc2ccc(F)cc2)s1,0,0,0,14.1,0,0,0
COc1cccc(-c2ccc3c(N)c(C(=O)NC4CC4)sc3n2)c1,0,0,0,0,0,0,-
CN(CC(=O)Nc1ccccc1Cl)C(=O)c1cccc(-n2cccc2)c1,0,0,0,0,0,-,-
CC(=O)c1ccc2c(c1)c(C#N)c1ccccc1[n+]2[O-],?,-,-,96,-,-,88
COc1ccc(CN(C)C[C@H]2OCCCC[C@@H](C)Oc3ccc(NS(C)(=O)=O)cc3C(=O)N([C@H](C)CO)C[C@@H]2C)cc1,-,-,-,0,-,-,-
O=c1oc2ccccc2cc1-c1nc(-c2cccs2)cs1,?,139.0,0,39.3,0,112.5,45.5

# Source: PubChem BioAssay (several laboratories)
